The text below walks through data of PubChem BioAssay (Tox21).

Values without a mark were called inactive. Records with an inconclusive call do not appear. The source made the active and inactive calls. Unless noted, calls come from the whole dose curve; as a rule, active = well fitted curve in the direction sought with a large enough effect in the repeat runs; inconclusive = weak or mixed curves; inactive = no such curve, though single readings can be large; an effect the other way counts as inactive or inconclusive.

Test [1] in a line: qHTS assay to identify small molecule agonists of the sonic hedgehog signaling (Shh) pathway (AID 1259368; calls by dose curve;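 note: NIH/3T3-derived 3T3Gli1-Luc cells carrying a stable Gli1-driven firefly luciferase reporter; series mostly up to about 92 µM; nearly all actives have a fitted effect of over 15% in size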). In outline:
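Steps: seed 3T3 Gli1-Luc cells, incubate 4 hr at 37 C, pin-transfer compounds in DMSO alongside a positive control, incubate 24 hr, add luciferase detection reagent, wait 30 min at room temperature, read luminescence.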
Background: Quantitative high-throughput screening tests each substance at several concentrations.

Test [2] is described as follows: qHTS assay to identify small molecule antagonists of the sonic hedgehog signaling (Shh) pathway (AID 1259369; calls by dose curve; note: nearly all actives have a fitted effect of over 45% in size). In outline:
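Inhibition of Shh signalling is measured as reduced Gli1-response-element firefly luciferase output in an NIH/3T3-derived stable reporter clone stimulated with conditioned medium for 24hr.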

Test [3] deals with Estrogen receptor beta (Homo sapiens) (UniProt Q92731). As to the kind of experiment: qHTS assay to identify small molecule agonists of the estrogen receptor beta (ER-beta) signaling pathway (AID 1259377; active = well fitted activation curve with a large enough effect in the signal ratio in the repeat runs, not every such curve was filed as active; the % refers to the signal ratio). The essentials: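 ER-beta-UAS-bla HEK293T cells in medium with 2% charcoal-stripped FBS were exposed to compounds for 16 h at 37C. Beta-lactamase reporter activity was read as fluorescence after 2 h with LiveBLAzer B/G FRET substrate at room temperature.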

For test [4] the target is unchanged. As to the kind of experiment: qHTS assay to identify small molecule antagonists of the estrogen receptor beta (ER-beta) signaling pathway (AID 1259378; active = well fitted inhibition curve with a large enough effect in the signal ratio in the repeat runs, not every such curve was filed as active; the % refers to the signal ratio). In outline:
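ER-beta-UAS-bla HEK293T cells in 2% charcoal-stripped FBS medium treated with compound plus 1nM final 17-beta-estradiol for 16 hr at 37C. Beta-lactamase reporter read by FRET substrate fluorescence after 2 hours at room temperature.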

Test [5] in a line: qHTS assay to identify small molecule agonists of the androgen receptor (AR) signaling pathway in the presence of an antagonist - cell viability counter screen (AID 1259379).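 Note: MDA-kb2 human breast cancer cells carrying an MMTV luciferase reporter; series mostly up to about 92 µM; nearly all actives have a fitted effect of over 25% in size.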 The essentials:
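Fluorescence from CellTiter-Fluor, added after 15 hr and read 1 hr later, gave cell viability. Cells were MDA-kb2 exposed to compounds (15 concentrations) in the presence of 3.0uM nilutamide at 37C, 0% CO2.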

Test [6] is described as follows: qHTS assay to identify small molecule agonists of the estrogen receptor beta (ER-beta) signaling pathway - cell viability counter screen (AID 1259380). Note: nearly all actives have a fitted effect of over 30% in size. In outline:
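Same-well viability counter screen. Cells: ER-beta-UAS-bla HEK293T, plated 6 hr before compound, in 2% charcoal-stripped FBS. Compound exposure 16 hr, 37C; viability by CellTiter-Glo luminescence after 30 min at room temperature.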

A short description of test [7]: qHTS assay to identify small molecule antagonists of the estrogen receptor beta (ER-beta) signaling pathway - cell viability counter screen (AID 1259382). Note: series mostly up to about 92 µM; nearly all actives have a fitted effect of over 55% in size. In outline:
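Following a 6 hr plating period, HEK293T cells carrying a UAS-driven beta-lactamase reporter under ER-beta control received compounds and 1nM E2 (final). After 16 hr at 37C and 2 hr substrate loading, CellTiter-Glo luminescence indicated viability.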

The target in test [8] is Estrogen receptor (Homo sapiens) (UniProt P03372). As to the kind of experiment: qHTS assay to identify small molecule agonists of the estrogen receptor alpha (ER-alpha) signaling pathway in the presence of an antagonist (AID 1259383; calls by dose curve; note: top concentration of the series differs between compounds; nearly all actives have a fitted effect of over 15% in size). The essentials:
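Cells are hormone-deprived for 5 days (charcoal-stripped FBS, no phenol red), plated for 24hr, spiked with 10.0nM ICI-182,780, then dosed at 15 concentrations. After 22hr at 37C, ONE-Glo luminescence reports ERE-luciferase activity.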

Test [9] is described as follows: qHTS assay to identify small molecule agonists or antagonists of the thyroid stimulating hormone receptor (TSHR) signaling pathway - wild type cell line counter screen (AID 1259384; calls by dose curve). In outline: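 Wild-type Hek293 cells, 800/well, 18 h at 37C, then compound with Ro20-1724 for 30 min RT. cAMP by HTRF (cAMP-d2/anti-cAMP cryptate), 1 h RT, fluorescence read. 15 concentrations, triplicates.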

Test [10] deals with Thyrotropin receptor (Homo sapiens) (UniProt P16473). The test is described as follows: qHTS assay to identify small molecule antagonists of the thyroid stimulating hormone receptor (TSHR) signaling pathway (AID 1259385; calls by dose curve; note: nearly all actives have a fitted effect of over 20% in size). In outline: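 TSHR-HEK293 cells (800/well) plated 18 h, then compounds with Ro20-1724 and TSH at 1.5 ng/mL final, 30 min at room temperature. cAMP quantified by HTRF (cAMP-d2/anti-cAMP-cryptate, 1 h); 15 concentrations in triplicate.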

A short description of test [11]: qHTS assay to identify small molecule agonists of the estrogen receptor alpha (ER-alpha) signaling pathway in the presence of an antagonist - cell viability counter screen (AID 1259386).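 Note: series mostly up to about 92 µM; cells exposed to compounds for 22 h at 37 °C before the viability read; nearly all actives have a fitted effect of over 30% in size.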 The essentials: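 Cells are starved of estrogens for 5 days in charcoal-stripped serum, seeded for 24hr and co-treated with ICI-182,780 (10.0nM final) and test compounds. After 22hr at 37C, viability is read as CellTiter-Fluor fluorescence.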

Test [12] addresses Progesterone receptor (Homo sapiens) (UniProt P06401). The test is described as follows: qHTS assay to identify small molecule agonists of the progesterone receptor (PR) signaling pathway (AID 1346784; calls by dose curve; note: nearly all actives have a fitted effect of over 30% in size). In outline: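 PR-UAS-bla HEK 293T cells (beta-lactamase reporter under UAS) in 2% charcoal-stripped FBS, dosed with 23 nL compound after 6 hr, incubated 16hr at 37C. LiveBLAzer B/G FRET substrate added, fluorescence read after 2 hours.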

The target is the same in test [13]. The test is described as follows: qHTS assay to identify small molecule antagonists of the progesterone receptor (PR) signaling pathway (AID 1346795; active = well fitted inhibition curve with a large enough effect in the signal ratio in the repeat runs, not every such curve was filed as active; the % refers to the signal ratio). In outline:
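PR-UAS-bla HEK293T cells with beta-lactamase reporter under UAS control, in 2% charcoal-stripped FBS, treated with compounds plus 1 nM promegestone (R5020, final) for 16 hr at 37C. Read-out: FRET beta-lactamase substrate fluorescence after 2 hr at room temperature.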

The nature of test [14]: qHTS assay to identify small molecule antagonists of the progesterone receptor (PR) signaling pathway - cell viability counter screen (AID 1346798). Note: nearly all actives have a fitted effect of over 50% in size. Note: potency is the fitted concentration of half-maximal effect. In outline: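 PR-UAS-bla HEK293T cells, 3,000/well in 2% charcoal-stripped FBS medium, dosed with compounds plus R5020 agonist and incubated 16 h at 37C. Viability then measured in the same wells by CellTiter-Glo luminescence after 30 min at RT.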

A short description of test [15]: qHTS assay to identify small molecule agonists of the progesterone receptor (PR) signaling pathway - cell viability counter screen (AID 1346799; calls by dose curve; note: nearly all actives have a fitted effect of over 45% in size; note: potency is the fitted concentration of half-maximal effect). The essentials:
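Counter screen in the PR-UAS-bla HEK293T wells (2% charcoal-stripped FBS, 16 h compound exposure at 37 C) after the bla read. CellTiter-Glo added, 30 min at room temperature, luminescence read as cell viability.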

The nature of test [16]: qHTS assay to identify small molecule antagonists of the TGF-beta/Smad signaling pathway - cell viability counter screen (AID 1346824). Note: nearly all actives have a fitted effect of over 50% in size. The essentials: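 SBE-bla HEK 293T cells, incubated overnight, then compound plus 0.25 ng/mL TGF-beta1 (stock added) for 5 hr at 37 C. Viability was read in the same wells by CellTiter-Glo luminescence after 30 min at room temperature.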

The nature of test [17]: qHTS assay to identify small molecule agonists of the TGF-beta/Smad signaling pathway - cell viability counter screen (AID 1346829). Note: top concentration of the series differs between compounds; nearly all actives have a fitted effect of over 45% in size. In outline:
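HEK 293T SBE-bla line, 5 hr compound exposure at 37 C, multiplexed CellTiter-Glo viability read by luminescence.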

Test [18] in a line: qHTS assay to identify small molecule agonists of the TGF-beta/Smad signaling pathway (AID 1346859; active = well fitted activation curve with a large enough effect in the signal ratio in the repeat runs, not every such curve was filed as active; the % refers to the signal ratio; note: series mostly up to about 77 µM). The essentials:
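SBE-bla HEK293T cells plated overnight, then compound exposure for 5 h at 37 C. Beta-lactamase reporter read with LiveBLAzer B/G FRET substrate after 2 h at room temperature, fluorescence at 405 nm excitation, 460/530 nm emission.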

Test [19] concerns the target Thyrotropin-releasing hormone receptor (Homo sapiens) (UniProt P34981). The test is described as follows: qHTS assay to identify small molecule antagonists of the thyrotropin-releasing hormone receptor (TRHR) signaling pathway (AID 1346877; active = well fitted inhibition curve with a large enough effect in the repeat runs, not every such curve was filed as active; note: series mostly up to about 51 µM). In outline:
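Cells (TRHR-HEK293) are plated and kept 18 h at 37 °C/5% CO2. A calcium-sensitive dye is added for 2 h, compound follows for 5 min at room temperature, and TRH is then given at 1 nM final.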

The target of test [20] is Androgen receptor (Homo sapiens) (UniProt P10275). As to the kind of experiment: qHTS assay to identify small molecule agonists of the androgen receptor (AR) signaling pathway in the presence of an antagonist (AID 1259381; calls by dose curve; note: nearly all actives have a fitted effect of over 15% in size). In outline:
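Cells are MDA-kb2 (human breast carcinoma, MMTV-luc, AR/GR responsive). Nilutamide is present at 3.0uM final throughout; compounds are added at 15 concentrations and incubated 16hr at 37C before ONE-Glo luminescence detection.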

Chain of Thyrotropin receptor (Homo sapiens) (P16473 whole entry, looked up): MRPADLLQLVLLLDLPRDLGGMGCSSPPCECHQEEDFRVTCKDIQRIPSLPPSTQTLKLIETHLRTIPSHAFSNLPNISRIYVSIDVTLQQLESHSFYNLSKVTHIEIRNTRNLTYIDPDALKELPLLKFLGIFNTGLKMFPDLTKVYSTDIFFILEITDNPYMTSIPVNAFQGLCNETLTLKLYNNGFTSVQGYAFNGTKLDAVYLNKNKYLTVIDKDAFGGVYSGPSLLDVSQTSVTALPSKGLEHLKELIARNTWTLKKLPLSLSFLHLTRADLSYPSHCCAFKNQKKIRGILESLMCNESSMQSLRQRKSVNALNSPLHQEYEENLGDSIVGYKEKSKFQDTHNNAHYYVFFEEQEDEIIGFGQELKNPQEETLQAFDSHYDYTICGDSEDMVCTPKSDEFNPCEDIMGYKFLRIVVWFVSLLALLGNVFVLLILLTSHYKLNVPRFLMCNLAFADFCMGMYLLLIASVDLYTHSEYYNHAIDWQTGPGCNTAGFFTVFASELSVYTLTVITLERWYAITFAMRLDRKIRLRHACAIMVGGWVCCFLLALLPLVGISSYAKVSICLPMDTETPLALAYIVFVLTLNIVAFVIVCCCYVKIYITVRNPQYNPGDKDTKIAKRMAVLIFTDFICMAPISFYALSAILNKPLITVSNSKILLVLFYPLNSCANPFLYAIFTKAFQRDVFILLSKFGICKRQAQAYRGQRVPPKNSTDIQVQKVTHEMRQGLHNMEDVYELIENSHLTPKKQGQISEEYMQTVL
Chain of Thyrotropin-releasing hormone receptor (Homo sapiens) (P34981 whole entry, looked up): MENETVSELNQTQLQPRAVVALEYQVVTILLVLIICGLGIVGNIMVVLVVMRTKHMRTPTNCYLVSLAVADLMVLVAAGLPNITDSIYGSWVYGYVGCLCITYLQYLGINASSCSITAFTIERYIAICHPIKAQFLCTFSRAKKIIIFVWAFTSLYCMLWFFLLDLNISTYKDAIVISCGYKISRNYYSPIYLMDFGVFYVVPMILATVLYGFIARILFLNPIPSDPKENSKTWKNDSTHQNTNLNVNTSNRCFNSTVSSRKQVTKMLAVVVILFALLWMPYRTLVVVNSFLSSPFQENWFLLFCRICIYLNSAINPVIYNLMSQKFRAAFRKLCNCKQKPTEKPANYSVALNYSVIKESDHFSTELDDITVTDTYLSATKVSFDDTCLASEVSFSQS
Chain of Estrogen receptor (Homo sapiens) (P03372 whole entry, looked up): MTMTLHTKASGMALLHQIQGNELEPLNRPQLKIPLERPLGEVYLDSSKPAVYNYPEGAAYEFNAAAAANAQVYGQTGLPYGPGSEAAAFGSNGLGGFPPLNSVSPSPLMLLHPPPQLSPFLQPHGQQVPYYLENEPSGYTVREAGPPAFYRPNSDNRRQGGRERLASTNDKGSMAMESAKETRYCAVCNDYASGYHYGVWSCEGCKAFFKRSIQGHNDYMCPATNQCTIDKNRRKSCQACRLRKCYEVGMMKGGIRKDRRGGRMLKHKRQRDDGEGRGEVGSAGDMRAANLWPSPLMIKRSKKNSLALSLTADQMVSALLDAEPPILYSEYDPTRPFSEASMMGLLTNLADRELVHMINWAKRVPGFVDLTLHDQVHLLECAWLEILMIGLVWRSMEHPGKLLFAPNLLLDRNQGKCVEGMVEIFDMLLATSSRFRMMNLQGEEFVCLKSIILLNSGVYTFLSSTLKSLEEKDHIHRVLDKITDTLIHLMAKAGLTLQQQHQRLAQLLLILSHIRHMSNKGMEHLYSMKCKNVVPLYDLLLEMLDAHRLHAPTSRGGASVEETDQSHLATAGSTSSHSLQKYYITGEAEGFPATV
Chain of Estrogen receptor beta (Homo sapiens) (Q92731 whole entry, looked up): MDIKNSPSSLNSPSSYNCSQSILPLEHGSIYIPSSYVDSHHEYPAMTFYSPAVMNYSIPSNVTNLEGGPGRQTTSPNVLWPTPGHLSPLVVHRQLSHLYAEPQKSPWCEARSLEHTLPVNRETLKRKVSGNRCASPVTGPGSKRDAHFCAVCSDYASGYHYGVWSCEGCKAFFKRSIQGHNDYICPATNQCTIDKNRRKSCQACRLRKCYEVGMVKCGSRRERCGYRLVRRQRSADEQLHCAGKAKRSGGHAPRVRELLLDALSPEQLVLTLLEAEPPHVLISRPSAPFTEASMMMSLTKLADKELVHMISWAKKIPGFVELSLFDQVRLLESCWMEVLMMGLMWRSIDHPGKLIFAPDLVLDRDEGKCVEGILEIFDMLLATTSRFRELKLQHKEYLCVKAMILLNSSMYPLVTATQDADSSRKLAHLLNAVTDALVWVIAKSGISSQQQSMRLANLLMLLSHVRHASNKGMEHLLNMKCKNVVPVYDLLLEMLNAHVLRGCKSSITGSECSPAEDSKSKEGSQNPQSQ
Chain of Progesterone receptor (Homo sapiens) (P06401 whole entry, looked up): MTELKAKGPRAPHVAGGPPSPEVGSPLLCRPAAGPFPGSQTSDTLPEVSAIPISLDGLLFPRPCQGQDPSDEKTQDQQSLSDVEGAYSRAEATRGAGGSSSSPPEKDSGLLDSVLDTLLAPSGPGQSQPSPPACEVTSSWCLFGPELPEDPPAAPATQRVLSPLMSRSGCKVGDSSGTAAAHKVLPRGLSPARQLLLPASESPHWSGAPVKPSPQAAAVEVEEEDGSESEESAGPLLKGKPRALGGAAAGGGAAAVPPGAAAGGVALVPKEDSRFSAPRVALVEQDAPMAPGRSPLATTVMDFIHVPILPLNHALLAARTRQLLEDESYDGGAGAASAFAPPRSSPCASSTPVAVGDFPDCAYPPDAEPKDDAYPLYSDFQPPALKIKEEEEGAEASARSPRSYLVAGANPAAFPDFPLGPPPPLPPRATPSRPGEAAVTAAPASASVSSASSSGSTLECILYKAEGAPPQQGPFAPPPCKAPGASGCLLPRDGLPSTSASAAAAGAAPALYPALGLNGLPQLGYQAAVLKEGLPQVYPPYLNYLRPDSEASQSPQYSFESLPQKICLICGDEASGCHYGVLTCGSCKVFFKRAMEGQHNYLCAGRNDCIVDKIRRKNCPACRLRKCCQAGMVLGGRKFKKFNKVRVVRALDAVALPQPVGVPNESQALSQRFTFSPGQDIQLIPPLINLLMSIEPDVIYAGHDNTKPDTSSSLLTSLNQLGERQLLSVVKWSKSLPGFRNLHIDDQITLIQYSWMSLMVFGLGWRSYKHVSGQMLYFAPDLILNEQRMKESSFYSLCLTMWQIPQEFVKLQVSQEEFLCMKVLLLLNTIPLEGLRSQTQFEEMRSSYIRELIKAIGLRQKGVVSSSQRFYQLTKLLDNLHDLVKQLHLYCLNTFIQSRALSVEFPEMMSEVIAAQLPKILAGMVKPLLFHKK
Chain of Androgen receptor (Homo sapiens) (P10275 whole entry, looked up): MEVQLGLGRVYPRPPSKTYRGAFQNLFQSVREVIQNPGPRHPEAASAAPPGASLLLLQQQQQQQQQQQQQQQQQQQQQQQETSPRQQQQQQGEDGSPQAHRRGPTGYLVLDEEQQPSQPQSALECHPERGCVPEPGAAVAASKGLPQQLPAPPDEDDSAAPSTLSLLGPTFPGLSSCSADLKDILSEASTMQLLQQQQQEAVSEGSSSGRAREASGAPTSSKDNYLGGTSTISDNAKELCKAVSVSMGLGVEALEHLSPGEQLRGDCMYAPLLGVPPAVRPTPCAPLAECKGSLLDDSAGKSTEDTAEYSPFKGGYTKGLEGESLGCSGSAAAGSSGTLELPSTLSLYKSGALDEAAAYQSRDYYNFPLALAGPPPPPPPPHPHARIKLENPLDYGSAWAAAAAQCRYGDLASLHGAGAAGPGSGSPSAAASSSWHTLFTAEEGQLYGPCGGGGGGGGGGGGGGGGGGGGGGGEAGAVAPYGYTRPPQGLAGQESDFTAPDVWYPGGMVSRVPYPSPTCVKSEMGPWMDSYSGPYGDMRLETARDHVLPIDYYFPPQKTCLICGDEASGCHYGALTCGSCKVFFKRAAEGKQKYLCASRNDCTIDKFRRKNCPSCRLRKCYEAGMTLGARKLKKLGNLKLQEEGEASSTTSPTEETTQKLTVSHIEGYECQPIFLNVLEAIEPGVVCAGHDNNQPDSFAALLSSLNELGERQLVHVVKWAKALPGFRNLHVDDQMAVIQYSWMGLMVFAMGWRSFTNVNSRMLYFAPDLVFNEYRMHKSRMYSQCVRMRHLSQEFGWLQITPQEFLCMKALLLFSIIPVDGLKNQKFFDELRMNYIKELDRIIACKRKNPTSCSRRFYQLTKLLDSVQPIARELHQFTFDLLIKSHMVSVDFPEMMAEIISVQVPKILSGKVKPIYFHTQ

For `CCN(CC)C(=O)c1ccc(O)c(OC)c1`, the Potency result in [1], in test [2], in [4], in [5], in [6] and in test [7] was “inactive” throughout. Moreover, the Potency result in test [8], in test [10], in [12], in [13], in test [14] and in test [15] was “inactive” throughout. Besides, the compound was called inactive in [3], in [9], in [11], in test [16], in [17] and in [18]. Moreover, the compound was called inactive in test [19].
Consider `COc1cccc(Br)c1`, for which the Potency entry in test [1], in [2], in test [4], in test [5], in [6] and in test [20] was “inactive” in each case. Moreover, the Potency entry in test [7], in test [8], in test [10], in test [13] and in [15] was “inactive” in each case. Besides, the compound was classed as inactive in [3], in [9], in test [16], in [17], in test [18] and in [19].
Turning to `CCCOCC(C)OCC(C)O` (centres undefined), the Potency result in test [1], in test [2], in test [4], in test [5], in [6] and in [20] was “inactive” each time. Further, the Potency result in test [7], in test [10], in test [12], in test [13], in [14] and in [15] was “inactive” throughout. The result in test [3], in [9], in test [11], in test [16], in [18] and in test [19] was inactive.
As to `CCCCCCOC(=O)CC(CC(=O)OCCCCCC)(OC(=O)CCC)C(=O)OCCCCCC`, the Potency result in test [1], in test [2], in test [4], in test [5], in [6] and in test [20] was “inactive” each time. Besides, the Potency result in test [7], in test [8], in [10], in test [13] and in test [14] was “inactive” throughout. Besides, the outcome in test [3], in test [9], in [11], in test [16], in test [17] and in [18] was inactive.
For `CC(O)CN(CCCN(C)C)CCCN(C)C` (centres undefined), the Potency entry in test [1], in [2], in test [4], in test [5], in [6] and in test [7] was “inactive” throughout. The Potency entry in [12], in [13], in test [14] and in [15] was “inactive” throughout. Besides, the call in test [3], in test [11], in [17], in [18] and in [19] was inactive.
Regarding `Nc1nc(F)nc2c1ncn2[C@@H]1O[C@H](CO)[C@@H](O)[C@@H]1O`, the Potency result in test [1], in test [2], in [4], in test [5], in [6] and in test [7] was “inactive” each time. The Potency result in test [8], in [10], in test [13], in test [14] and in test [15] was “inactive” throughout. The result in test [3], in [9], in [11] and in test [18] was inactive.
As for `CC(C)(O)c1ccccc1`, the Potency result in test [1], in test [2], in test [4], in test [5], in test [6] and in test [8] was “inactive” throughout. Besides, the Potency entry in [13] was “inactive”. Further, the call in test [3], in test [16], in test [17], in test [18] and in test [19] was inactive. The Potency in [14] is 52.2 µM (active); in [15] it was 58.6 µM (active).
As for `C1=C\CC/C=C\CC/C=C\CC/1`, the Potency entry in [1], in test [2], in [4], in test [5], in test [6] and in [7] was “inactive” throughout. Further, the Potency result in test [12], in test [13], in [14] and in test [15] was “inactive” each time. The compound was classed as inactive in test [3], in [11], in test [17] and in test [18].
